# HT1080NT lethal = qHTS for induction of synthetic lethality in tumor cells producing 2HG: qHTS for the HT-1080-NT fibrosarcoma cell line; 360,000 compounds, 1.6% hits; Potency, µM (top dose mostly 46.1 µM), for inactives: at the top dose activity, negative = less viability, most hits filed as cytotoxic; HT-1080-NT fibrosarcoma viability, CellTiter-Glo ATP luminescence, 48 h;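 note: NT is the 2HG producing partner of a matched IDH1 knockdown line; 0% = DMSO-treated cells and -100% = media-only wells without cells; nearly all actives have a fitted effect of over 55% in size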
#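 Viability of the 2HG-overproducing fibrosarcoma line after 48 hours of compound exposure at 37 degrees C was determined by luminescence with CellTiter-Glo, and concentration-effect curves were then fitted and categorized.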
# TDP1 cell CPT = qHTS for Inhibitors of human tyrosyl-DNA phosphodiesterase 1 (TDP1): qHTS in cells in presence of CPT. AID 686979, 2013. chicken DT40 Tdp1-/-;hTDP1 cells + 20 nM CPT, ATP luminescence, 48 h. Potency, µM (doses to about 46.2 µM), for the others: at the highest dose activity change, negative = growth inhibition, usual class: inhibitors. 420,000 compounds, 12% hits; note: % is set by controls: 0 for no effect and ±100 for the full control effect; nearly all actives have a fitted effect of over 55% in size
#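 Cell growth measured by CellTiter-Glo luminescence after a minimum 48 h, 37 C compound exposure with 20 nM CPT in Tdp1-knockout DT40 cells stably expressing hTDP1, seeded 400/well; qHTS titration format.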
# HepG2 viability = qHTS for Inhibitors of TGF-b: Cytotox Counterscreen; HepG2 CAGA-GFP viability, ATP luminescence, 18 h; Potency, µM (top dose mostly 46.1 µM), for inactives: at the top dose activity change, negative = cytotoxicity, hits mostly cytotoxic; 410,000 compounds, 0.76% hits; AID 588856, 2011
#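 CellTiter-Glo luminescence gave cytotoxicity after 18 hours at 37 degrees C. The cells were HepG2 CAGA-GFP in 1% FBS DMEM, stimulated with 500 pg/mL TGF-beta after compound addition. %Activity was normalised to no-cell wells (complete cell-killing) and DMSO (no toxicity), and curves were fitted and classified.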
# TGFb inhibitor = qHTS for Inhibitors of TGF-b | AID 588855, 2011 | 410,000 compounds, 1.2% hits | Potency, µM (titrated, usually from 46.1 µM), without a hit: at the top dose activity, negative = inhibition, most hits filed as inhibitors | HepG2 CAGA-GFP TGF-b/SMAD3 reporter, GFP fluorescence, 18 h; TGF-beta stimulated, 500 pg/mL final; note: % is set by controls: 0 for no effect and ±100 for the full control effect; nearly all actives have a fitted effect of over 65% in size
#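 Using HEPG2 CAGA-GFP reporter cells at 1000 cells/well, we pinned test compounds, stimulated with recombinant TGF-beta (500 pg/mL final) and measured total well GFP after 18 h.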
# HT1080 IDH1KD tx = qHTS for induction of synthetic lethality in tumor cells producing 2HG: qHTS for the HT-1080-IDH1KD cell line. HT-1080 IDH1 knockdown viability, ATP luminescence, 48 h. AID 686971, 2013. 360,000 compounds, 2% hits. Potency, µM (highest dose often 46.1 µM), for inactives: top-dose activity, negative = toxicity, most hits filed as cytotoxic;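 note: 0% = DMSO wells and -100% = cell-free medium wells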
#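 In this qHTS, HT-1080 cells depleted of IDH1 are exposed for 48 h at 37 °C to compound titrations. Toxicity is scored from CellTiter-Glo luminescence, with DMSO as full viability and medium alone as none.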
# DT40 TDP1 no CPT = qHTS for Inhibitors of human tyrosyl-DNA phosphodiesterase 1 (TDP1): qHTS in cells in absence of CPT. 420,000 compounds, 15% hits. Potency, µM (doses to about 46.2 µM), without a hit: at the highest dose activity change, negative = growth inhibition, actives largely listed as inhibitors. DT40 Tdp1-/- hTDP1 cells, no CPT, ATP luminescence, 48 h; note: % is set by controls: 0 for no effect and ±100 for the full control effect; nearly all actives have a fitted effect of over 55% in size
#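 Growth kinetics read by CellTiter-Glo luminescence after ≥48 hr at 37 °C. Cells: DT40 Tdp1-/- stably carrying human TDP1, 400 per well, compound exposure in the absence of CPT (DMSO vehicle).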
# Starred values were filed as active, the others as inactive; ? = inconclusive; . = no result shown; [ ] = dose if it differs, or a comment. Most compounds without a hit are left out; they make up all but 17% or so of the library. Calls come from the whole dose curve; as a rule, active = well fitted curve in the direction sought with a large enough effect; inconclusive = small, poorly fitted or top-dose-only effect, or another doubt; inactive = no such curve, though single readings can be large; an effect the other way counts as inactive or inconclusive. Potency is the fitted concentration of half-maximal effect.
SMILES,HT1080NT lethal,TDP1 cell CPT,HepG2 viability,TGFb inhibitor,HT1080 IDH1KD tx,DT40 TDP1 no CPT
Cc1nc2ccccc2nc1-c1csc(-c2ccccc2)n1,.,13µM*,-28%,?,.,11µM*
Cc1ccc2nc3c(nc2c1C)C(O)=C3O,16%,15µM*,11%,-20%,16%,?
COc1c2c(cc3c1C(NC(N)=O)[N+](C)(C)CC3)OCO2 (stereo not drawn),.,10%[9.04 µM],.,.,.,2%[9.04 µM]
CC1(C)CC(=O)C2=C(C1)OC1=C(C(=O)CC(C)(C)C1)C2c1cccc([N+](=O)[O-])c1,1%,?,-22%,0%,1%,16µM*
Cc1ccc(OCCN2CCC2(C)C(=O)Nc2ccc3c(c2)OCCO3)cc1 (stereo not drawn),-15%,-98%,-35%,?,-20%,18µM*
CCOc1ccc(C(=O)CCc2nc3ccccc3s2)cc1,?,-10%,-22%,-11%,?,-18%
CCOC(=O)c1c(C)c(C)n(Cc2ccc(OC)c(OC)c2)c1C,-16%,21µM*,-11%,?,-24%,18µM*
CCN(CC)CCCNC(=O)c1cc(-c2ccc(OC)c(OC)c2)on1,.,-2%,-4%,5%,.,32%
CCc1ccc(NC(=O)Cn2cc(S(=O)(=O)N3CCCC3)c(S(=O)(=O)N3CCCC3)c2)cc1,.,-2%,-23%,-7%,.,-2%
COc1ccc(C(=O)Nc2nc3c(s2)CCc2cc(OC)ccc2-3)cc1,.,23µM*,-22%,-17%,.,26µM*
CCOc1ccc(/C=C/c2nc(C#N)c(N3CCN(c4ccc(OC)cc4)CC3)o2)cc1,.,1%,4%,-13%,.,-24%
CCOC(=O)c1ccccc1NC(=O)c1sc2nc3n(c(=O)c2c1C)CCCC3,.,?,-2%,-8%,.,-5%
Cc1noc(C)c1S(=O)(=O)NCCc1csc2nc(-c3ccc(F)cc3)nn12,.,18µM*,-24%,-26%,.,23µM*
COc1ccc(C(=O)Nc2nc3c(s2)CCCC3)cc1Cl,.,?,-37%,?,.,15µM*
O=C(NC1CCCC1)c1cnn(-c2ccc(F)cc2F)c1C1CCNCC1,.,-24%,-9%,18%,.,?
O=C(O)CSc1c2c(nc3cc(C(=O)Nc4ccc(F)c(Cl)c4)ccc13)CCC2,.,11%,0%,-27%,.,-2%
CCC(C)(C)n1nnnc1C(c1ccccc1)N1CCN(C2CCCC2)CC1 (stereo not drawn),10%,3%,10%,0%,-17%,-28%
CN(CC(=O)Nc1cccc(F)c1)C(=O)COc1cccc2c1OC(C)(C)C2,4%,-8%,0%,-11%,16%,?
Cc1cc(-c2ccc(NC(=O)[C@@H]3CCCC[C@@H]3C(=O)O)c(C)c2)ccc1NC(=O)[C@@H]1CCCC[C@@H]1C(=O)O,-21%,?,9%,4%,-18%,?
O=C(COc1cccc2ccccc12)NNC(=O)c1cnccn1,5%,?,-6%,?,-2%,16µM*
Cc1cccc(-n2c(O)c(C=Nc3cc(O)ccc3C)c3ccccc3c2=O)n1,?,21µM*,-36%,115%,?,?
Cn1c(=O)c2c(nc(CN3CCc4ccccc4C3)n2Cc2ccc(F)cc2)n(C)c1=O,-1%,21µM*,-6%,?,-3%,18µM*
O=C1C=C(c2ccc(-c3ccccc3)cc2)C[C@@H](c2ccc(F)cc2)C1,26%,18µM*,1%,-11%,17%,?
Fc1cccc(Cc2c(-c3ccco3)nc3ccc(Br)cn23)c1,?,16µM*,-97%,?,16µM*,16µM*
CC1(C)Nc2ccc(O)cc2-c2c1ssc2=S,-11%,0.73µM*,2%,-24%,-2%,2.1µM*
SMILES,HT1080NT lethal,TDP1 cell CPT,HepG2 viability,TGFb inhibitor,HT1080 IDH1KD tx,DT40 TDP1 no CPT
COc1cc(NC(=O)c2ccc(-c3ccc(F)c(F)c3)c3ccoc23)cc(OC)c1OC,-11%,4.1µM*,-60%,-4%,-7%,4.1µM*
Cc1cccc(NC(=O)CN(C)S(=O)(=O)c2ccc3c(c2)CCC(=O)N3)c1C,.,-13%,2%,-20%,.,-21%
Cc1nc2c(c3c1[nH]c1ccccc13)C(O)CC(C)(C)C2 (stereo not drawn),0%,18µM*,-28%,-33%,-1%,?
COc1ccc(NC(=O)CN(C)C(=O)c2cccc(S(=O)(=O)Nc3ccccc3Cl)c2)cc1,9%,-11%,-3%,6%,3%,5%
COc1ccccc1N1CCN(C(=O)c2[nH]c(C(F)(F)F)nc2-c2ccccc2)CC1,1.3µM*,6.5µM*,4%,?,0.82µM*,5.8µM*
CCS(=O)(=O)c1ccc(C(=O)Nc2ccccc2)c(Cl)c1Cl,-2%,?,-2%,0%,-11%,?
COc1cc(CCC(=O)OCC(=O)Nc2ccc(C)cc2Cl)cc(OC)c1OC,9%,18%,-16%,12%,2%,11%

# Assay outcomes (PubChem BioAssay)
